Results published in the supplement of paper PMC3616981.
± gives the standard deviation of the averaged measurements.

Columns and labels:
[1] = compound: CC(C)c1cccc(C(C)C)c1N1C(=O)c2ccc(O)cc2C1=O; test: reporter fold induction vs vehicle; higher = higher reporter activity
Procedure, shortened: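 Values give reporter activity as fold induction compared with vehicle, averaged across replicates where available. The multiplexed cellular reporter system carried 48 cis and 25 trans constructs, and ToxCast Phase II chemicals were run at 8 concentrations from 0.091 to 200 µM.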

[2] = compound: CC(C)c1cccc(C(C)C)c1N1C(=O)c2ccc(O)cc2C1=O; test: BioMAP readout fold decrease vs vehicle (vehicle/treated); higher = stronger decrease of the readout vs vehicle (values <1 mean increase)
Experimental: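 BioSeek BioMAP human primary cell (co-)culture systems (3C, 4H, LPS, SAg, BE3C, CASM3C, hDFCGF, KF3CT) treated with 5HPP-33 at 1.48, 4.44, 13.3 and 40 µM. Read-outs are protein levels by ELISA, proliferation and SRB total protein. Duplicate rows per assay are averaged as replicates. Tested in ToxCast Phase II for this study; exposure time not stated.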
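Wherever BioMAP readout fold decrease vs vehicle (vehicle/treated) is given: Co-cultures of keratinocytes, bronchial epithelial and smooth muscle cells, fibroblasts, HUVECs and PBMCs under stimuli like LPS, TNF-α, IFN-γ, IL-1β, TGF-β or EGF, SRB reflecting cytotoxicity.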

Target	reporter fold induction ([1]; 0.091 µM)	reporter fold induction ([1]; 0.274 µM)	reporter fold induction ([1]; 0.823 µM)	reporter fold induction ([1]; 2.469 µM)	reporter fold induction ([1]; 7.407 µM)	reporter fold induction ([1]; 22.22 µM)	reporter fold induction ([1]; 66.67 µM)	reporter fold induction ([1]; 200 µM)	BioMAP readout fold decrease ([2]; 1.48 µM)	BioMAP readout fold decrease ([2]; 4.44 µM)	BioMAP readout fold decrease ([2]; 13.3 µM)	BioMAP readout fold decrease ([2]; 40 µM)
ERRa_TRANS	1.21	0.853	1.02	1.39	1.37	0.823	0.836	0.339				
AP_2_CIS	1.04	1	1	1.05	1.01	0.908	0.965	0.898				
ERa_TRANS	1.72	2.62	4.32	5.19	4.48	4.97	2.96	1.06				
M_61_CIS	0.997	0.997	1.01	0.995	1.02	1.02	0.98	1.09				
NF_kB_CIS	1.08	0.96	0.971	0.979	0.968	1.08	1.39	1.06				
LXRa_TRANS	0.858	0.611	1	0.742	0.814	0.638	0.979	0.718				
IR1_CIS	1.07	0.953	1.02	1.01	1.08	0.864	0.788	0.644				
NFI_CIS	1.01	0.966	1.05	0.998	1.02	0.921	1.41	1.66				
Oct_MLP_CIS	1.09	1.03	1.03	1.01	1.08	1.1	1.77	3.68				
PPARd_TRANS	1.05	0.856	0.9	1.11	0.953	1.14	1.27	1.45				
AP_1_CIS	1.01	0.867	0.986	0.984	1.2	1.44	1.7	0.71				
RARg_TRANS	1.16	0.981	1.09	1.21	1.54	1.83	1.82	0.812				
HIF1a_CIS	1.04	1.07	1.03	1.03	1.07	1.22	0.927	1.08				
Sp1_CIS	1.04	1.04	1.02	0.989	1.11	1.08	1.39	2.02				
M_06_CIS	0.997	0.997	1.01	0.995	1.02	1.02	0.98	1.09				
M_61_TRANS	0.964	1.01	0.995	1.01	1.01	1	0.996	0.992				
NURR1_TRANS	1.09	1.26	1.01	1.05	1.08	0.976	0.934	1.2				
M_32_CIS	1.02	0.981	1	1.02	0.972	0.978	1.12	1.02				
THRa1_TRANS	1.06	1.01	1.07	1.3	0.83	0.993	1.35	0.658				
Pax6_CIS	1	1.01	1.02	1.1	0.964	1.1	1.49	2.44				
BRE_CIS	0.993	0.878	1.14	0.967	0.938	0.934	3.36	1.05				
hDFCGF_Proliferation									1.22 ± 0.13	2.66 ± 0.091	4.594 ± 0.011	12.1 ± 0.038
BE3C_uPAR									1.02 ± 0.013	1.0603 ± 0.00083	1.1 ± 0.012	1.26 ± 0.022
SAg_Eselectin									1.14 ± 0.027	1.02 ± 0.041	1.14 ± 0.087	3.92 ± 0.27
3C_hLADR									1.04 ± 0.038	1.55 ± 0.048	4.27 ± 0.47	7.36 ± 0.11
hDFCGF_PAI1									1.12 ± 0.14	1.08 ± 0.056	1.43 ± 0.031	3.53 ± 0.21

Target	reporter fold induction ([1]; 0.091 µM)	reporter fold induction ([1]; 0.274 µM)	reporter fold induction ([1]; 0.823 µM)	reporter fold induction ([1]; 2.469 µM)	reporter fold induction ([1]; 7.407 µM)	reporter fold induction ([1]; 22.22 µM)	reporter fold induction ([1]; 66.67 µM)	reporter fold induction ([1]; 200 µM)	BioMAP readout fold decrease ([2]; 1.48 µM)	BioMAP readout fold decrease ([2]; 4.44 µM)	BioMAP readout fold decrease ([2]; 13.3 µM)	BioMAP readout fold decrease ([2]; 40 µM)
CASM3C_IL8									1.02 ± 0.02	1.074 ± 0.0085	0.938 ± 0.016	0.872 ± 0.025
HNF6_CIS	0.992	0.941	0.978	0.981	0.982	0.952	0.932	0.692				
KF3CT_MMP9									0.991 ± 0.0099	1.17 ± 0.028	1.45 ± 0.081	4.32 ± 0.16
DR5_CIS	0.96	1.09	1.11	0.929	1.98	2.11	1.71	2.04				
Ets_CIS	1.02	0.953	1.01	1.02	1	0.917	1.01	0.897				
4H_Pselectin									0.965 ± 0.074	1.09 ± 0.095	1.56 ± 0.019	1.75 ± 0.032
GRE_CIS	0.966	0.951	1.06	1.05	0.999	0.996	1.01	0.888				
KF3CT_uPA									1.016 ± 0.0099	1.015 ± 0.01	0.969 ± 0.012	2.15 ± 0.47
hDFCGF_CollagenIII									1.123 ± 0.0039	1.19 ± 0.025	1.04 ± 0.012	1.49 ± 0.13
CASM3C_Thrombomodulin									0.989 ± 0.031	0.942 ± 0.049	0.956 ± 0.031	1.23 ± 0.078
BE3C_IL1a									1.06 ± 0.13	1.13 ± 0.015	1.19 ± 0.015	1.85 ± 0.082
KF3CT_TGFb1									1.03 ± 0.011	1.044 ± 0.0031	1.11 ± 0.021	2.33 ± 0.15
SAg_CD69									1.13 ± 0.076	1.24 ± 0.035	1.52 ± 0.077	3.2 ± 0.15
PBREM_CIS	1.05	1.04	0.916	0.965	1.24	1.15	1.19	1.16				
CASM3C_SAA									1.02 ± 0.09	1.12 ± 0.018	1.094 ± 0.0048	1.72 ± 0.1
4H_VEGFRII									1.07 ± 0.028	1.03 ± 0.021	1.2 ± 0.076	1.45 ± 0.069
LPS_SRB									0.935 ± 0.012	1.032 ± 0.0086	1.277 ± 0.0063	1.87 ± 0.066
BE3C_PAI1									1.18 ± 0.056	1.236 ± 0.012	1.5 ± 0.03	1.91 ± 0.13
AR_TRANS	1.06	0.894	1.13	1.02	1.02	1.29	1.01	1.14				
hDFCGF_EGFR									1.0619 ± 0.00028	1.02 ± 0.028	1.19 ± 0.025	1.291 ± 0.0087
hDFCGF_VCAM1									1.18 ± 0.2	1.32 ± 0.063	2.03 ± 0.15	4.4 ± 0.3
CASM3C_Proliferation									1.11 ± 0.024	1.58 ± 0.054	1.2 ± 0.23	2.76 ± 0.16
3C_uPAR									1.13 ± 0.03	1.15 ± 0.053	1.43 ± 0.1	2.6 ± 0.15
hDFCGF_MCSF									1.03 ± 0.01	0.98 ± 0.05	1.21 ± 0.024	2.01 ± 0.16
LPS_TissueFactor									0.905 ± 0.021	0.9505 ± 0.0063	1.04 ± 0.02	1.21 ± 0.024
hDFCGF_TIMP1									0.847 ± 0.061	0.78536 ± 0.00052	0.608 ± 0.042	0.715 ± 0.069
